“And” between values parts separate entries of the source, which are not always exact repeats. Equal entries are not always repeated. This is part of a sample that, as a whole, favours compounds with a hit. Of some 79,000 tested, about 15% had one in any assay. A number with no mark means an inactive call. The source made the active and inactive calls. Cut-off read from the data, not from the text of the source: active = growth inhibition above about 70%; inactive = the rest.
Assay: NCI Yeast Anticancer Drug Screen. Data for the bub3 strain (AID 167)
Conditions: S. cerevisiae bub3 mutant strain, active compounds read high; at 50.0 µM unless noted
In short: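 Part of a panel of yeast mutants defective in DNA damage repair or cell cycle regulation. Each strain is grown with compound, and inhibition is calculated relative to solvent-treated cultures.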

Point of comparison: `CCCCCCCCCCCCCCCCCC(=O)N1CCN(C(=O)CCCCCCCCCCCCCCCCC)C1`, growth inhibition -1.25%. Against it:
- O=C(C1=CCCCC1)c1ccc(-c2ccccc2)cc1 — lower, -6.15%
- c1ccc2c(c1)C(=NCCCN1CCCCCCC1)c1cccn1-2 — higher, 23.1%
- Cn1cnc([N+](=O)[O-])c1Sc1nc2cc(Cl)c(F)cc2[nH]1 — lower, -25.1%
- COCCCC(=O)CNC(C)C — lower, -21.1%
- O=C(CCS(=O)(=O)CCC(=O)c1ccc2ccccc2c1)c1ccc2ccccc2c1 — higher, 0.25%
- NC(=O)Nc1ccccc1-c1ccccc1 — lower, -10.8%
- Nc1nc(N)c2nc(SC34CC5CC(CC(C5)C3)C4)c(N)nc2n1 — lower, -3.65%
- CC(C)(O)CCNc1ncnc2c1ncn2C1OC(CO)C(O)C1O (stereo not given) — higher, 13.9%
- OC(CN1CCCC1)c1ccccc1 (stereo not given) — higher, -0.25%
- O=C1c2ccccc2C(=O)N1CN1C(=O)c2ccccc2S1(=O)=O — higher, 19.4%
- COc1ccccc1N=C(N)N/N=C/c1c[nH]c2ccccc12 — higher, 1.45%
- CC(=O)Nc1nc(SCc2ccccc2)c2[nH]cnc2n1 — higher, 31.2%
- CC1=CCCC2C(C=O)(C1)CC(C)C2(CO)CC/C(=C/CO)CO (stereo not given) — lower, -3.4%
- CCCCC(C)(C)SCCC(=O)O — higher, 5.6%
- CCCCCC[N+](C)(C)C — higher, 31.3%
- CC(=NCCCCN=C(C)c1cc(O)cc(Br)c1O)c1cc(O)cc(Br)c1O.[Co] — higher, 2.1%
- CN(Cc1cnc2nc(N)nc(N)c2n1)c1ccc(C(=O)NC(CCC(=O)OCc2c(Cl)cccc2Cl)C(=O)OCc2c(Cl)cccc2Cl)cc1 (stereo not given) — higher, 22.1%
- Cc1ccc(S(=O)(=O)OCC2C3C=CC(C4C=CC43)C2COS(=O)(=O)c2ccc(C)cc2)cc1 (stereo not given) — higher, 11.8%
- Nc1ncnc2c1ncn2CC(O)CN(CCO)CCO (stereo not given) — lower, -10.8%
- CCOC(=O)c1c[nH]n(-c2ccccc2)c1=O — lower, -2.7%
- CN(C)CCNC(=O)Nc1cccc2ccccc12 — lower, -6.5%
- O=C1CCC(=O)N1C(c1ccccc1)c1ccccc1 — higher, 20.9%
- COC(=O)c1ccccc1-c1ccccc1C(=O)O — higher, 8.3%
- Cc1ccc(/C=C2\CCCC\C2=N\O)cc1 — lower, -22.6%
- COc1ccc(OC)c2[nH]c(Sc3c([N+](=O)[O-])ncn3C)nc12 — lower, -15.2%
- O=C(Nc1ccc([N+](=O)[O-])cc1C(=O)O)c1ccc([N+](=O)[O-])cc1 — lower, -22.3%
- CCCCOC(=O)NC(=O)c1cc2cc(Cl)ccc2oc1=O — higher, 23.1%
- O=C(O)c1cc(Cl)c2ccccc2c1O — higher, 42.1%
- CCOC(=O)c1[nH]c(=O)[nH]c(=O)c1[N+](=O)[O-] — lower, -11.9%
- O=C(O)Cc1ccc(O)cc1 — lower, -11.7%
- CC(C(=O)O)N1C(=O)CNC1=O (stereo not given) — higher, 1.25%
- O=C1C(N2CCCCC2)=C(c2ccccc2)c2ccccc21 — higher, 17.1%
- Cc1ccc2c(c1)P(=O)(O)c1cc(C)ccc1S2 — lower, -4.05%
- O=C(O)C1C2CCCC21 (stereo not given) — higher, 2%
- Cc1ccc2nc(=O)c3cccnc3n2c1 — higher, 23.8%
- O=C(NCc1ccccc1)C(=O)NCc1ccccc1 — lower, -6.9%
- Cc1cc(OCC(=O)O)cc(C)c1C — lower, -4.55%

In the case of `Nc1cc(N)c(N)cc1N`, the growth inhibition is reported as 41.7% and -13.9%.
In the case of `CCCCOP(=O)(Nc1ccc([N+](=O)[O-])cc1)OCCCC`, the growth inhibition is reported as 77.2% (active).

Reference: PubChem BioAssay (NCI)
